Compound activity from PubChem.
Granule exo inh = LAMP-1 surface exposure blockers, TALL-104 cells – cell-based, flow cytometry, MLPCN library, primary screen. inhibition, % at 10 µM. AID 651702, 2012. actives 0.66% (n = 360,000). TALL-104 LAMP-1 surface exposure; cells stimulated with thapsigargin and PMA;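 active means inhibition above about 55%, limit read from the data; inconclusive means no clear call, values can overlap the other calls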
Myeloid diff 2 = induction of myeloid progenitor differentiation, primary screen, cell-based, flow cytometry, MLPCN library; ER-HoxA9 myeloid progenitors, lysozyme-GFP differentiation; actives 1% (n = 360,000); calls only at 10 µM; AID 624256, 2012;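 active means normalized GFP-positive differentiation at or above the plate's own cutoff, the solvent-only control mean plus 3 SD; inconclusive means no clear call, values can overlap the other calls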;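 further: cells exposed to compound for four days before flow analysis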
ABCB6 inh 2 = ABCB6 transporter inhibitors, primary screen, K562-ABCB6 cells, flow cytometry, MLPCN library; K562-ABCB6 porphyrin accumulation, 1 h; stronger effect = lower value; AID 602162, 2011; actives 0.19% (n = 360,000); fluorescence ratio to DMSO, % at 10 µM; ATP-binding cassette sub-family B member 6 (Homo sapiens), Q9NP58;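 active means fluorescence ratio to DMSO below 75%, the collection mean minus 3 SD; inconclusive means too few cells collected in the well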;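 further: signal is porphyrin accumulated inside mitochondria; lower ratio means ABCB6 inhibition with less porphyrin fluorescence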
Exocytosis CP01 = inhibitors of lytic granule exocytosis, confirmation, TALL-104 cells, flow cytometry, Cherry Pick01; shares compounds with Granule exo inh; LAMP-1 externalization; stimulated with PMA plus thapsigargin; inhibition, % at 10 µM; actives 11% (n = 1,500); AID 651954, 2012; in the data active means inhibition above about 60%
Of the large screens only hits and unclear results are named; the others gave an inactive call (follow-up assays come after a bar, where shown). Only some compounds are listed: those with a hit (about 1.8% of all), similar ones and a draw of the others.

O=C(N[C@@H](Cc1ccccc1)C(=O)O)c1ccc(C(F)(F)F)cc1	Granule exo inh 84 | Exocytosis CP01 inactive
COc1cc(OC)cc(C(=O)NC(C(=O)O)C23CC4CC(CC(C4)C2)C3)c1 (stereo unspecified)	none
CCCCCCCCN1C(=O)[C@H](CC(=O)NCCCOCCCC)C[C@@]2(C(=O)OC)CC(C)(C)CC=C12	Granule exo inh 60 (no result: ABCB6 inh 2) | Exocytosis CP01 inactive
COc1ccc(CCN(C)C(=O)CSc2ncnc3sccc23)cc1OC	Granule exo inh 77 | Exocytosis CP01 inactive
COc1ccc(S(=O)(=O)c2c(O)cc(C)c(NS(=O)(=O)c3ccccc3)c2C)cc1	Granule exo inh 69.7 | Exocytosis CP01 inactive
CCCC1=Nc2cc(C(=O)N3CCN(c4ccccn4)CC3)ccc2Sc2ccc(C)cc21	Granule exo inh 70 | Exocytosis CP01 inactive
CCOc1cc(CNC(C)(C)CO)cc(Br)c1OCc1ccc(Cl)cc1Cl	Granule exo inh 66.5 | Exocytosis CP01 inactive
O=C1CCCCC(=O)[C@H](O)C[C@H](COCc2ccccc2)O1	none
FC(F)(F)c1ccc(Cl)c(-n2c(-c3cc(C4CC4)[nH]n3)n[nH]c2=S)c1	none
c1ccc(CNc2nc(NCC3CC3)nc3cc(-c4ccccc4)sc23)cc1	Granule exo inh 71, Myeloid diff 2 inconclusive | Exocytosis CP01 95
O=C(c1ccc2c3c(cccc13)CC2)C1CCCN(Cc2cccnc2)C1 (stereo unspecified)	none
CC1c2cc3c(cc2CCN1S(=O)(=O)c1ccccc1)OCCCO3 (stereo unspecified)	none
O=C(O)CCC(=O)Nc1sc2c(c1C(=O)NC1CCCC1)CCCC2	none
C=CCOc1ccc(C(=O)c2ccccc2)c(OCC(=O)NC2(C#N)CCCC2)c1	Granule exo inh 61 | Exocytosis CP01 inactive
CC(C)(C)NS(=O)(=O)c1cc(C(=O)Nc2sccc2C#N)ccc1Cl	none
Cc1cc(C(=O)N2CCC2(C)C(=O)O)nn1C(C)(C)C (stereo unspecified)	none
CCN(CC(=O)NCc1cccs1)C(=O)c1cccc(S(=O)(=O)N2CC(C)OC(C)C2)c1 (stereo unspecified)	none
COc1cc(C)ccc1S(=O)(=O)NC(=O)C1(C)CCN1C(=O)Cc1ccccc1Cl (stereo unspecified)	none
COc1ccc(C)c(-n2c(=O)n(Cc3ccccc3)c(=O)c3[nH]cnc32)c1	none
O=C(COC(=O)Cc1n[nH]c(=O)c2ccccc12)Nc1c(Br)cc([N+](=O)[O-])cc1Br	none
Cc1nc(SCc2nc3ccc([N+](=O)[O-])cc3[nH]2)c2oc3ccccc3c2n1	Granule exo inh 93 | Exocytosis CP01 inactive
CCOc1ccccc1NC(=O)Cn1c(C)cc(COC)c(C#N)c1=O	none
O=C(COC(=O)c1ccc(OC(F)F)cc1)NCC1CCCO1 (stereo unspecified)	none
CCC(CC)NC(=O)CSc1ccc(S(=O)(=O)N2CCCCC2)cn1	none
NS(=O)(=O)c1ccc(CCNCc2ccccc2OCc2ccc(Cl)cc2)cc1	Granule exo inh 57 | Exocytosis CP01 inactive
Cc1cc(NC(=O)C(C)SCC(=O)Nc2ccccc2C(C)(C)C)no1 (stereo unspecified)	none
COc1ccc(C(C)=O)cc1COC(=O)c1cc2ccccc2cc1O	Granule exo inh 91 | Exocytosis CP01 inactive
CCO/N=C/C1=C(O)C(C(=O)OC)C(C)(C)CC1=O (stereo unspecified)	none
COc1ccccc1CN(Cc1nc2ccccc2c(=O)[nH]1)C(=O)Nc1ccccc1C	none
O=C(NC1CCCC1)C1c2ccccc2OCC(=O)N1CCCN1CCOCC1 (stereo unspecified)	none
O=C(c1ccco1)N1CCN(C(=O)C2(S(=O)(=O)c3ccc(Cl)cc3)CC2)CC1	none
O=C1NC[C@@H](CCCCN2CCN(CCc3ccc(O)cc3)C(=O)C2=O)N(Cc2ccccc2)C1=O	none
CCN1CCN(Cc2ccc(NC(=O)c3ccc(C)c(NC(=O)C(=O)c4c[nH]c5ccccc45)c3)cc2C(F)(F)F)CC1	Myeloid diff 2 inconclusive
CC(OC(=O)C1CCN(S(=O)(=O)c2ccc(C(C)(C)C)cc2)CC1)C(=O)N(C)C1CCCCC1 (stereo unspecified)	none
O=C(Nc1ccc(Cl)cc1)Nc1ccccc1Sc1ncc([N+](=O)[O-])s1	Myeloid diff 2 inconclusive
O=C(CSc1nc2ccccc2[nH]1)Nc1cc(C(F)(F)F)ccc1N1CCOCC1	Granule exo inh 62.4 | Exocytosis CP01 inactive
Oc1ccc(-c2nccc(-c3ccc(F)cc3)n2)cc1	none
